According to PubChem BioAssay (NCI):
Several values for one entry are separate records, joined by “and”; a condition that tells them apart may be missing. Equal values may be shown once. This is part of a sample that, as a whole, favours compounds with a hit. Of some 79,000 tested, about 15% had one in any assay. More than one record can exist for a structure, and the calls need not agree. Activity calls are given as the source filed them. Rule as the data show it: active = growth inhibition above about 70%; inactive = the rest.

Key:
[1] = NCI Yeast Anticancer Drug Screen. Data for the mgt1 strain (AID 153); conditions: S. cerevisiae mgt1 mutant growth inhibition, stronger effect = higher value
Summary of the method: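 Vehicle-normalized growth inhibition is determined in mgt1 yeast, a strain selected for a defined alteration in DNA repair or cell cycle control.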

[2] = NCI Yeast Anticancer Drug Screen. Data for the rad50 strain (AID 155);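 also: 0% = growth of vehicle-only cultures of the same strain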; conditions: S. cerevisiae rad50 strain growth inhibition, stronger effect = higher value
Summary of the method: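 Readout: growth inhibition relative to vehicle-treated cultures. Compound exposure was carried out in a genetically defined yeast strain deficient in DNA damage repair.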

[3] = NCI Yeast Anticancer Drug Screen. Data for the mec2-1 strain (AID 157); conditions: S. cerevisiae mec2-1 strain, stronger effect = higher value
Summary of the method: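 Mutant yeast (mec2-1) grown with compound; growth inhibition relative to vehicle control reported.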

[4] = NCI Yeast Anticancer Drug Screen. Data for the rad14 strain (AID 159);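 also: 0% = growth of vehicle-treated control cultures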; conditions: S. cerevisiae rad14 strain growth inhibition, stronger effect = higher value
Summary of the method: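 Growth inhibition vs vehicle controls; genetically altered yeast strain (DNA damage repair defect) treated with test compounds.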

[5] = NCI Yeast Anticancer Drug Screen. Data for the sgs1 mgt1 strain (AID 161);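 also: 0% = growth of cultures given vehicle only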; conditions: S. cerevisiae sgs1 mgt1 strain, stronger effect = higher value
Summary of the method: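 Compounds are added to genetically altered yeast, and growth is compared with cultures given vehicle alone to give percent inhibition.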

[6] = NCI Yeast Anticancer Drug Screen. Data for the CLN2oe strain (AID 163);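 also: 0% = growth of vehicle-only control cultures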; conditions: S. cerevisiae CLN2oe strain, stronger effect = higher value
Summary of the method: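 Compounds are applied to yeast harbouring a defined cell-cycle control change; reduced growth compared with vehicle-treated controls gives the value.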

[7] = NCI Yeast Anticancer Drug Screen. Data for the cln2 rad14 strain (AID 165);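 also: 0% = growth equal to vehicle treated cultures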; conditions: S. cerevisiae cln2 rad14 strain, stronger effect = higher value
Summary of the method: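 Readout is yeast growth inhibition versus vehicle-treated controls, using a strain with cln2 and rad14 alterations exposed to compound.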

[8] = NCI Yeast Anticancer Drug Screen. Data for the bub3 strain (AID 167); conditions: S. cerevisiae bub3 mutant strain, stronger effect = higher value
Summary of the method: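 Readout: yeast growth inhibition, expressed relative to vehicle-only wells. The test organism is a mutant strain from a panel with lesions in DNA repair or checkpoint genes.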

[9] = NCI Yeast Anticancer Drug Screen. Data for the wt2 strain (AID 169);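 also: 0% = growth of vehicle-treated yeast cultures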; conditions: S. cerevisiae wt2 strain growth inhibition, stronger effect = higher value
Summary of the method: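 Against vehicle-treated controls, the growth of yeast exposed to each compound was compared, and the inhibition was recorded.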

[10] = NCI Yeast Anticancer Drug Screen. Data for the mlh1 strain (AID 171);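 also: 0% = growth of vehicle-treated control cultures of the same strain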; conditions: S. cerevisiae mlh1 strain growth inhibition, stronger effect = higher value
Summary of the method: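 Measured: yeast growth. Reference: vehicle-treated controls. Organism: strain with a defined alteration affecting DNA damage repair or cell cycle control, treated with compound.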

[11] = NCI Yeast Anticancer Drug Screen. Data for the sgs1 strain (AID 173);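 also: 0% = growth of vehicle-only control cultures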; conditions: S. cerevisiae sgs1 mutant, stronger effect = higher value
Summary of the method: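 Each compound was added to cultures of the altered yeast strain. Growth was recorded, and inhibition was derived by comparison with vehicle controls.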

[12] = NCI Yeast Anticancer Drug Screen. Data for the mlh1 rad18 strain (AID 175); conditions: S. cerevisiae mlh1 rad18 strain growth inhibition, stronger effect = higher value
Summary of the method: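 Genetically defined yeast (DNA repair-deficient) exposed to compounds; growth inhibition determined relative to vehicle.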

[13] = NCI Yeast Anticancer Drug Screen. Data for the rad18 strain (AID 177); conditions: S. cerevisiae rad18 mutant growth inhibition, stronger effect = higher value
Summary of the method: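 Vehicle-treated cultures served as the baseline for scoring compound-induced growth inhibition in DNA-repair-mutant yeast.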

[14] = at 5.0 µM (retest, dose inferred, filed as 0.5)
[15] = at 50.0 µM (retest, dose inferred, filed as 5.0)

CCOC(=O)C(NC(=O)c1ccccc1)[CH](c1ccccc1)[Sn]([c]1ccccc1)([c]1ccccc1)[c]1ccccc1 (stereo unspecified)
growth inhibition ([1]; at 1.2 µM): -1% (inactive)
growth inhibition ([1]; at 3.7 µM): 2% (inactive)
growth inhibition ([1]; at 11.0 µM): 2% (inactive)
growth inhibition ([1]; at 33.0 µM): 17% (inactive)
growth inhibition ([1]; at 100.0 µM): 95% (active)
growth inhibition ([2]; at 1.2 µM): 0% (inactive)
growth inhibition ([2]; at 3.7 µM): 3% (inactive)
growth inhibition [2, 14]: -4% (inactive)
growth inhibition ([2]; at 11.0 µM): 4% (inactive)
growth inhibition ([2]; at 33.0 µM): 21% (inactive)
growth inhibition [2, 15]: 73% (active)
growth inhibition ([2]; at 50.0 µM): 95.7% (active)
growth inhibition ([2]; at 100.0 µM): 92% (active)
growth inhibition ([3]; at 1.2 µM): 0% (inactive)
growth inhibition ([3]; at 3.7 µM): 1% (inactive)
growth inhibition [3, 14]: -3% (inactive)
growth inhibition ([3]; at 11.0 µM): 1% (inactive)
growth inhibition ([3]; at 33.0 µM): 17% (inactive)
growth inhibition [3, 15]: 40% (inactive)
growth inhibition ([3]; at 50.0 µM): 97.8% (active)
growth inhibition ([3]; at 100.0 µM): 95% (active)
growth inhibition ([4]; at 1.2 µM): 2% (inactive)
growth inhibition ([4]; at 3.7 µM): 2% (inactive)
growth inhibition ([4]; at 11.0 µM): 4% (inactive)
growth inhibition ([4]; at 33.0 µM): 17% (inactive)
growth inhibition ([4]; at 100.0 µM): 95% (active)
growth inhibition [5, 14]: -4% (inactive)
growth inhibition [5, 15]: 36% (inactive)
growth inhibition ([5]; at 50.0 µM): 97.3% (active)
growth inhibition ([6]; at 1.2 µM): -5% (inactive)
growth inhibition ([6]; at 3.7 µM): -11% (inactive)
growth inhibition ([6]; at 11.0 µM): -15% (inactive)
growth inhibition ([6]; at 33.0 µM): -6% (inactive)
growth inhibition ([6]; at 100.0 µM): 95% (active)
growth inhibition [7, 14]: -7% (inactive)
growth inhibition [7, 15]: 19% (inactive)
growth inhibition ([7]; at 50.0 µM): 93.7% (active)
growth inhibition ([8]; at 1.2 µM): -7% (inactive)
growth inhibition ([8]; at 3.7 µM): -4% (inactive)
growth inhibition [8, 14]: -11% (inactive)
growth inhibition ([8]; at 11.0 µM): -6% (inactive)
growth inhibition ([8]; at 33.0 µM): 10% (inactive)
growth inhibition [8, 15]: 59% (inactive)
growth inhibition ([8]; at 50.0 µM): 98.7% (active)
growth inhibition ([8]; at 100.0 µM): 94% (active)
growth inhibition ([9]; at 1.2 µM): -3% (inactive)
growth inhibition ([9]; at 3.7 µM): -2% (inactive)
growth inhibition ([9]; at 11.0 µM): -1% (inactive)
growth inhibition ([9]; at 33.0 µM): 35% (inactive)
growth inhibition ([9]; at 100.0 µM): 96% (active)
growth inhibition ([10]; at 1.2 µM): 0% (inactive)
growth inhibition ([10]; at 3.7 µM): 0% (inactive)
growth inhibition ([10]; at 11.0 µM): 0% (inactive)
growth inhibition ([10]; at 33.0 µM): 17% (inactive)
growth inhibition ([10]; at 100.0 µM): 96% (active)
growth inhibition ([11]; at 1.2 µM): 1% (inactive)
growth inhibition ([11]; at 3.7 µM): 4% (inactive)
growth inhibition ([11]; at 11.0 µM): 4% (inactive)
growth inhibition ([11]; at 33.0 µM): 34% (inactive)
growth inhibition ([11]; at 100.0 µM): 94% (active)
growth inhibition [12, 14]: -5% (inactive)
growth inhibition [12, 15]: 79% (active)
growth inhibition ([12]; at 50.0 µM): 98% (active)
growth inhibition ([13]; at 1.2 µM): -1% (inactive)
growth inhibition ([13]; at 3.7 µM): 5% (inactive)
growth inhibition ([13]; at 11.0 µM): 0% (inactive)
growth inhibition ([13]; at 33.0 µM): 45% (inactive)
growth inhibition ([13]; at 100.0 µM): 94% (active)

Cc1cc(SC#N)ccc1O
growth inhibition [2, 14]: 13% (inactive) and 4% (inactive) and -2% (inactive)
growth inhibition [2, 15]: 91% (active)
growth inhibition ([2]; at 50.0 µM): 92.6% (active) and 86.2% (active) and 91.6% (active)
growth inhibition [3, 14]: -1% (inactive) and -7% (inactive) and -6% (inactive)
growth inhibition [3, 15]: 83% (active) and 90% (active) and 62% (inactive)
growth inhibition ([3]; at 50.0 µM): 90% (active) and 87.1% (active)
growth inhibition [5, 14]: -2% (inactive) and 6% (inactive)
growth inhibition [5, 15]: 92% (active) and 77% (active) and 63% (inactive)
growth inhibition ([5]; at 50.0 µM): 95.2% (active) and 85.7% (active) and 75% (active)
growth inhibition [7, 14]: -1% (inactive) and 26% (inactive) and -3% (inactive)
growth inhibition [7, 15]: 64% (inactive) and 91% (active) and 71% (active)
growth inhibition ([7]; at 50.0 µM): 32.8% (inactive) and 83.2% (active) and 70% (inactive)
growth inhibition [8, 14]: 15% (inactive) and 2% (inactive) and 13% (inactive)
growth inhibition [8, 15]: 94% (active) and 80% (active)
growth inhibition ([8]; at 50.0 µM): 91.3% (active) and 88.4% (active) and 95% (active)
growth inhibition [12, 14]: 9% (inactive) and -4% (inactive) and 1% (inactive)
growth inhibition [12, 15]: 95% (active) and 87% (active)
growth inhibition ([12]; at 50.0 µM): 96.4% (active) and 86.3% (active) and 95.6% (active)
